# Data published in PubChem BioAssay (NCI).
# About 83,000 compounds went through this panel and 20% of them were active in at least one assay; those are over-represented in the sample as a whole.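 Percent growth is the endpoint: 0 to 100 indicates growth inhibition (40 means 60% inhibition), 0 means no net growth, and negative values indicate cell death.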 Values without a mark were called inactive. Active and inactive are the calls of the source. The calls were made as follows: active = growth percent below 10; inactive = the rest.
# Columns and labels:
# Assay in all cases: NCI-60 one-dose screen, 48 h (100 = growth as untreated, 0 = no growth, -100 = all killed)
# [1] = tested on: SK-MEL-2 melanoma; details: 10 µM unless noted
# [2] = tested on: SN12C renal; details: 10 µM unless noted
# [3] = tested on: UO-31 renal; details: 10 µM unless noted
# [4] = tested on: TK-10 renal; details: 10 µM unless noted
# [5] = tested on: ACHN renal; details: 10 µM unless noted
# [6] = tested on: CAKI-1 renal; details: 10 µM unless noted
# [7] = tested on: A498 renal; details: 10 µM unless noted
# [8] = tested on: CCRF-CEM leukemia; details: 10 µM unless noted
# [9] = tested on: MOLT-4 leukemia; details: 10 µM unless noted
# [10] = tested on: SR leukemia; details: 10 µM unless noted
# [11] = tested on: RPMI-8226 leukemia; details: 10 µM
# [12] = tested on: OVCAR-8 ovarian; details: 10 µM unless noted
# [13] = tested on: OVCAR-5 ovarian; details: 10 µM unless noted
# [14] = tested on: OVCAR-4 ovarian; details: 10 µM unless noted
# [15] = tested on: SK-OV-3 ovarian; details: 10 µM
# [16] = tested on: IGROV1 ovarian; details: 10 µM unless noted
# [17] = tested on: OVCAR-3 ovarian; details: 10 µM unless noted
# [18] = tested on: HS 578T breast; details: 10 µM unless noted
# [19] = tested on: NCI/ADR-RES ovarian; details: 10 µM unless noted
# [20] = tested on: EKVX NSCLC; details: 10 µM unless noted
SMILES,growth [1] [%],growth [2] [%],growth [3],growth [4] [%],growth [5],growth [6] [%],growth [7] [%],growth [8] [%],growth [9] [%],growth [10],growth [11],growth [12] [%],growth [13] [%],growth [14] [%],growth [15] [%],growth [16] [%],growth [17] [%],growth [18] [%],growth [19] [%],growth [20] [%]
O=C(Nc1ccc(F)cc1)c1ccc(C(=O)Nc2ccc(F)cc2)cc1,105,102,87.8%,108,99.8%,94.2,90.4,102,94.4,94.5%,113%,99.6,101,93.4,103,109,109,106,116,–
C=CC[P+](c1ccccc1)(c1ccccc1)c1ccccc1,24.6,69.7,99.7%,78.7,91.2%,90.9,81.5,59.7,62.5,35.7%,6.29% (active),45.8,77,46,70.8,73.2,32,79.4,112,–
Cn1c2c(cc(S(=O)(=O)c3ccccc3)c1=O)CCc1c-2cnn1-c1ccccc1Cl,105,97.8,-16% (active),122,-31% (active),54.7,86.5,96.4,90.7,80.2%,91.7%,88.6,96.5,101,88.7,107,110,117,113,–
Cc1nn(-c2ccccc2)c2nc3nc4c(c(N)c3c(-c3ccc(Cl)cc3)c12)CCCC4,98.3,96.3,84.4%,112,81.8%,90.5,97.2,92.5,97,-15.3% (active),93%,92.6,96.3,109,101,104,114,105,106,–
COc1ccc(-c2cc(=O)oc3c4c(ccc23)OCN(Cc2ccc(F)cc2)C4)cc1,94.2,58.6,42.7%,62.4,64.7%,51.7,38.9,52.4,39.9,54.7%,30.1%,56.7,80.2,35.2,74.3,64.5,52.4,83.1,45.9,–
CCOC(=O)c1cc2c(n(C)c1=O)-c1cnn(-c3ccc(OC)cc3)c1CC2,105,99.8,77.5%,130,81.4%,89.8,87,89.5,94.2,87.2%,89.1%,93.8,95.2,106,108,115,107,119,114,–
O=C(N/N=C(\CS(=O)(=O)c1ccccc1)c1cc2cc(Br)ccc2oc1=O)c1ccccc1,105,96.1,–,108,103%,90.6,–,131,140,122%,121%,101,94.1,–,–,110,108,99.4,105,94.2
O=C(Nc1nc2ccccc2[nH]1)C(=O)Nc1nc2ccccc2[nH]1,98.8,94.5,69.6%,132,93.4%,91.5,99.1,94.7,103,89.6%,90.8%,102,88.6,96.3,108,81.9,101,105,98.7,–
